Source: PubChem BioAssay (several laboratories)
Hits are enriched below; roughly 4.1% of the tested compounds scored in any of these assays.
Gli-Sufu antag = antagonists of Gli-Sufu signaling | AID 588413 | 340,000 tested, 0.74% active | inhibition, % at 5 µM | Sufu-KO-LIGHT fibroblasts, Gli luciferase reporter luminescence;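 active = inhibition above about 55%, limit read from the data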;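 also: 0% = DMSO-treated cells and 100% = wells with medium but no cells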
Mdm2 MdmX PPI = disrupts the human Mdm2-MdmX interaction. 330,000 tested, 3% active. SaOS-2 split-luciferase Mdm2/MdmX complementation, luminescence. O15151+Q00987. inhibition, % at 8 µM;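 active = inhibition of at least 50% at 8 µM in the primary screen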
Target sequence (O15151 whole entry, looked up): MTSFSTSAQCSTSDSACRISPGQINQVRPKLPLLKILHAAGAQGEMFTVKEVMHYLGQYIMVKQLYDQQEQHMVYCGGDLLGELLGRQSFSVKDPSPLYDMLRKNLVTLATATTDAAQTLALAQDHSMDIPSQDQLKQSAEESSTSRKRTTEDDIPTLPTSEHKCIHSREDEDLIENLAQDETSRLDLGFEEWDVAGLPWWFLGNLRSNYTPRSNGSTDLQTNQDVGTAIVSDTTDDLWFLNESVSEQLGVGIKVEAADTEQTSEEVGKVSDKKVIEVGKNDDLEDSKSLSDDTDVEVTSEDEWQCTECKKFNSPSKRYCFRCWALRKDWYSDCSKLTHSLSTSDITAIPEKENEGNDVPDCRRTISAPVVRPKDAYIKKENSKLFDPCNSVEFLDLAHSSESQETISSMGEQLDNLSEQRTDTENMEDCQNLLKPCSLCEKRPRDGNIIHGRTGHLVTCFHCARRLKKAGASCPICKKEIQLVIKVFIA
Target sequence (Q00987 whole entry, looked up): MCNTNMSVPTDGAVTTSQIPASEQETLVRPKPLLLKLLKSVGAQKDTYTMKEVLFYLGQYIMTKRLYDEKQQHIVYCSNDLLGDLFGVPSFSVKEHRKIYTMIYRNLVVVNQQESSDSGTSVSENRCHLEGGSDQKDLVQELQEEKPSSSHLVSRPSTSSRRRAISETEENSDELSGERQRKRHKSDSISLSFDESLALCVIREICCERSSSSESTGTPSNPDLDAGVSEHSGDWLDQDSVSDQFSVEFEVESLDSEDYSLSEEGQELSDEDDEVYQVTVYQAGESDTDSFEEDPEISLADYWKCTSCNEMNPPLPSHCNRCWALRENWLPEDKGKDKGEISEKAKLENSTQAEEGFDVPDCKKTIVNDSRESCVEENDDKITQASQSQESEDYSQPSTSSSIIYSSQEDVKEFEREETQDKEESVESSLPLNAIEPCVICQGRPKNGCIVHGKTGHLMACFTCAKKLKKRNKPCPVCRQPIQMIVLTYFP
Jurkat NFkB inh = inhibitors of the PMA/ionomycin-induced NF-kB reporter in Jurkat cells; PMA/ionomycin-induced NF-kB luciferase reporter, luminescence; inhibition, % at 4 µM; 330,000 tested, 0.53% active; AID 435003; in the data active = inhibition above about 50%
697 NFkB inh = inhibitors of the PMA/ionomycin-induced NF-kB reporter in 697 B cells. 697 B-cell NF-kB luciferase reporter, 16 h. inhibition, % at 4 µM. 330,000 tested, 0.33% active; in the data active = inhibition above about 35%
KLF5 inhibitor = suppresses KLF5 promoter-driven expression. DLD-1 KLF5 promoter-luciferase reporter, luminescence. inhibition, % at 5 µM. 290,000 tested, 0.23% active. AID 1700;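 active = inhibition above a per-plate limit of that plate's mean compound inhibition plus 3 SD, cut at about 60% in these data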;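 also: 0% = DMSO wells and 100% = LY294002 at 200 µM; higher means less KLF5 promoter-driven luciferase light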
aSyn UTR inh = MLPCN primary screen, SNCA 5' untranslated region; alpha-synuclein 5'UTR reporter, inhibitor activity; 300,000 tested, 0.82% active; AID 1813; inhibition, % (tested at 7.5 µM); in the data active = inhibition above about 60%;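 also: H4 neuroglioblastoma cells stably carrying SNCA 5'UTR luciferase fusion; 0% = DMSO wells and 100% = positive control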
Mdm2 MdmX conf = confirmation of human Mdm2/MdmX interaction inhibitors. inhibition, % at 8 µM. shares compounds with Mdm2 MdmX PPI. Mdm2-MdmX binding, luminescent assay. 10,000 tested, 55% active; in the data active = inhibition above about 40%
FLuc counter = inhibits full-length luciferase, flagging false Mdm2/MdmX hits; shares compounds with Mdm2 MdmX PPI; SaOS-2 full-length luciferase counterscreen, luminescence; inhibition, % at 8 µM; 6,200 tested, 77% active; AID 504607;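 active = mean inhibition at 8 µM reaching about 37%, which flags the compound as non-specific, limit read from the data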;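 also: p53-null SaOS-2 cells with luciferase driven by a doxycycline-inducible promoter; compound on cells about two nights before reading with doxycycline added after day one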
An asterisk follows results filed as active.

Results for COCc1ccc(CN2CCCCC2C(=O)Nc2ccc(Oc3ccccc3)nc2)o1 (stereo not given) ?
Gli-Sufu antag: 12.6; Mdm2 MdmX PPI: -0.1; Jurkat NFkB inh: 19.5; 697 NFkB inh: 9.5; KLF5 inhibitor: 0.3; aSyn UTR inh: 6.3

Results for O=C(c1ccccc1)c1ccc2ccccc2c1 ?
Gli-Sufu antag: -35.6

What do the screens show for `CC1=C(C(=O)OC2CCCCC2)C(c2ccc(N(C)C)cc2)NC(=O)N1` (stereo not given)?
Gli-Sufu antag: -9.3; Mdm2 MdmX PPI: 29.5; Jurkat NFkB inh: 5.0; 697 NFkB inh: 10.7; KLF5 inhibitor: -33.7; aSyn UTR inh: 19.8

How did N=c1c2c(ncn1Cc1ccco1)Oc1c(ccc3ccccc13)C2c1ccccc1 (stereo not given) do in these assays?
Gli-Sufu antag: 20.1; Mdm2 MdmX PPI: 70.5*; Jurkat NFkB inh: 26.0; 697 NFkB inh: -19.4; KLF5 inhibitor: -31.5; aSyn UTR inh: -25.0; Mdm2 MdmX conf: 69.5*; FLuc counter: 54.8*

Results for COc1ccccc1NC(=O)c1c(N=Cc2c(O)ccc3ccccc23)cnn1C ?
Gli-Sufu antag: -10.4; Mdm2 MdmX PPI: 51.5*; Jurkat NFkB inh: 24.2; 697 NFkB inh: -60.8; KLF5 inhibitor: -30.0; aSyn UTR inh: -44.5; Mdm2 MdmX conf: 30.2

Results for CCOC(=O)/C=c1\s/c(=C\c2sccc2C)c(=O)n1CC(=O)NCc1ccc(C)cc1 ?
Mdm2 MdmX PPI: 66.0*; Jurkat NFkB inh: 5.6; 697 NFkB inh: 12.7; KLF5 inhibitor: -3.3; aSyn UTR inh: 40.4; Mdm2 MdmX conf: 13.7

What do the screens show for `Cc1ccc(NC(=O)CCn2c(=O)[nH]c3ccsc3c2=O)cc1F`?
Gli-Sufu antag: -11.9; Mdm2 MdmX PPI: 3.3; Jurkat NFkB inh: 16.6; 697 NFkB inh: -2.9; KLF5 inhibitor: -14.6; aSyn UTR inh: 8.5

How did Fc1ccc(-c2csc(N3CCOCC3)n2)cc1 do in these assays?
Gli-Sufu antag: 30.1; Mdm2 MdmX PPI: 7.2; Jurkat NFkB inh: -30.8; 697 NFkB inh: -45.9; KLF5 inhibitor: -53.4; aSyn UTR inh: -129.3

What do the screens show for `CCOC(=O)c1c(C2CC2)csc1NC(=O)COC(=O)CCS(=O)(=O)c1ccc(C)cc1`?
Gli-Sufu antag: -0.3; Mdm2 MdmX PPI: 6.2; Jurkat NFkB inh: -13.7; 697 NFkB inh: 1.3; KLF5 inhibitor: 10.1; aSyn UTR inh: 32.7

Results for Cc1ccc(S(=O)(=O)N2CCC(C(=O)O)CC2)cc1 ?
Gli-Sufu antag: -14.4; Mdm2 MdmX PPI: 18.9; Jurkat NFkB inh: 5.8; 697 NFkB inh: 3.5; KLF5 inhibitor: -9.4; aSyn UTR inh: -5.3

Results for COc1nc(-c2ccc(Cl)cc2)ccc1-c1noc(-c2ccco2)n1 ?
Gli-Sufu antag: -5.7; Mdm2 MdmX PPI: 53.7*; Jurkat NFkB inh: -20.5; 697 NFkB inh: -25.3; KLF5 inhibitor: -24.2; aSyn UTR inh: -13.0; Mdm2 MdmX conf: -9.1

Results for C=CCc1cccc(/C=N/NC(=O)CNc2ccccc2OC)c1O ?
Gli-Sufu antag: -7.9; Mdm2 MdmX PPI: 69.2*; Jurkat NFkB inh: 21.4; 697 NFkB inh: 9.6; KLF5 inhibitor: 2.4; aSyn UTR inh: 22.7; Mdm2 MdmX conf: 55.0*; FLuc counter: 28.3

What do the screens show for `CCN(CC(=O)Nc1c(F)cccc1F)C(=O)c1ccc(N2C(=O)c3ccccc3C2=O)cc1`?
Gli-Sufu antag: 2.0; Mdm2 MdmX PPI: 21.4; Jurkat NFkB inh: -6.8; 697 NFkB inh: 5.6; aSyn UTR inh: 9.1

How did Cc1ccc(C)c(C(=O)N(C)CC(=O)Nc2ccccc2C(F)(F)F)c1 do in these assays?
Gli-Sufu antag: -5.0; Mdm2 MdmX PPI: 13.9; Jurkat NFkB inh: -6.5; 697 NFkB inh: 4.0; KLF5 inhibitor: -10.0; aSyn UTR inh: 20.5

What do the screens show for `O=C(NCCOc1ccccc1)c1cncc(Br)c1`?
Gli-Sufu antag: 10.2; Mdm2 MdmX PPI: -18.6; Jurkat NFkB inh: -23.8; 697 NFkB inh: -38.7; KLF5 inhibitor: -117.2; aSyn UTR inh: -91.6

What do the screens show for `COc1ccc(N(C)S(=O)(=O)c2cccc(C(=O)Nc3nc4ccccc4[nH]3)c2)cc1`?
Gli-Sufu antag: 6.7; Mdm2 MdmX PPI: 29.4; Jurkat NFkB inh: 4.4; 697 NFkB inh: 7.3; KLF5 inhibitor: -2.9; aSyn UTR inh: 5.9

How did CCCn1nc(C(=O)Nc2ccc(N3CCOCC3)cc2)c2ccccc2c1=O do in these assays?
Gli-Sufu antag: -4.7; Mdm2 MdmX PPI: 50.8*; Jurkat NFkB inh: 1.3; 697 NFkB inh: -3.8; Mdm2 MdmX conf: 9.6

How did CCOC(=O)c1[nH]c2c(c1C)C(=O)CC(c1ccc(OC)c(OC)c1)C2 (stereo not given) do in these assays?
Gli-Sufu antag: 8.9; Mdm2 MdmX PPI: 6.3; Jurkat NFkB inh: -8.2; 697 NFkB inh: -12.0; KLF5 inhibitor: -11.5; aSyn UTR inh: -19.7

How did Oc1[nH]c2ccc(Br)cc2c1N=Nc1ccc(F)cc1 do in these assays?
Gli-Sufu antag: 2.9; Mdm2 MdmX PPI: 10.7; Jurkat NFkB inh: -27.4; 697 NFkB inh: -9.5; KLF5 inhibitor: -4.1; aSyn UTR inh: 20.6

What do the screens show for `CSc1nc2nccc(-c3ccc(Cl)cc3)n2n1`?
Gli-Sufu antag: -20.3; Mdm2 MdmX PPI: 47.2; Jurkat NFkB inh: -13.6; 697 NFkB inh: -21.4; KLF5 inhibitor: -3.4; aSyn UTR inh: 20.1

How did COC(=O)c1ccc(COc2ccccc2/C=C(\C#N)C(=O)Nc2c(C)cccc2C)cc1 do in these assays?
Gli-Sufu antag: 10.4; Mdm2 MdmX PPI: 93.4*; Jurkat NFkB inh: -4.8; 697 NFkB inh: -2.7; KLF5 inhibitor: -7.8; aSyn UTR inh: -82.2; Mdm2 MdmX conf: 52.9*; FLuc counter: 41.8*

Results for Cc1cccc(NC(=O)CSCC(=O)Nc2sccc2C#N)c1 ?
Gli-Sufu antag: -3.8; Mdm2 MdmX PPI: 16.0; Jurkat NFkB inh: -6.9; 697 NFkB inh: -26.3; aSyn UTR inh: 12.0

What do the screens show for `Cc1nn(-c2ccccc2)c(C)c1/C=N/NC(=O)CSc1nc2ccccc2c(=O)n1-c1ccc(Br)cc1`?
Gli-Sufu antag: 16.6; Mdm2 MdmX PPI: 74.2*; Jurkat NFkB inh: -16.6; 697 NFkB inh: -5.9; KLF5 inhibitor: -11.3; aSyn UTR inh: -47.0; Mdm2 MdmX conf: 65.2*; FLuc counter: 74.2*

What do the screens show for `Cc1cccc(C(=O)OCN2C(=O)c3ccccc3C2=O)c1[N+](=O)[O-]`?
Gli-Sufu antag: 5.6; Mdm2 MdmX PPI: 9.2; Jurkat NFkB inh: -2.6; 697 NFkB inh: 15.5; KLF5 inhibitor: -7.4; aSyn UTR inh: 0.2

What do the screens show for `C=C1C(=O)O[C@H]2C[C@]3(C)C([C@@H](OC(=O)/C(C)=C/C)[C@H]12)[C@](C)(O)CC[C@H]3O` (stereo not given in full)?
Gli-Sufu antag: 12.2; Mdm2 MdmX PPI: 12.0; Jurkat NFkB inh: -4.0; 697 NFkB inh: 11.6; KLF5 inhibitor: -9.8; aSyn UTR inh: -1.7
